NPC1 prom act: qHTS Assay for NPC1 Promoter Activators; Huh7 NPC1 promoter luciferase reporter, 24 h; Potency, µM (series often up to 9.22 µM), for the others: top-dose activation, usual class: activators; 320,000 compounds, 2.4% hits; further: % of control where 0% means no effect; nearly all actives have a fitted effect of over 60% in size
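Huh7 reporter cells (NPC1 promoter driving luciferase) are dosed with compound for 24 h at 37 °C, 5% CO2; luciferase detection reagent is then added and luminescence measured after 10 min at ambient temperature.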
SMN2 splice up: qHTS Assay for Enhancers of SMN2 Splice Variant Expression | AID 1458, 2008 | Potency, µM (top dose mostly 46.1 µM), for the others: top-dose activity change, positive = activation, most hits filed as activators | 210,000 compounds, 2.8% hits | HEK293 SMN2-luciferase splicing reporter, luminescence, 30-36 h; further: % of control where 0% means no effect; nearly all actives have a fitted effect of over 55% in size
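HEK293 cells carry an SMN2 […]–luciferase reporter in which exon 7 inclusion puts luciferase in frame. Cells were plated 10-12 h before compound addition, then incubated 30-36 h at 37C. ONE-Glo luminescence was read; sodium butyrate at 4.5 mM final served as control.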
ELG1 genotox: qHTS screen for small molecules that induce genotoxicity in human embryonic kidney (HEK293T) cells expressing luciferase-tagged ELG1; Potency, µM (titrated, usually from 46 µM), inactives show at the highest dose activity change, positive = activation, usual class: activators; HEK293T ELG1-luciferase reporter, luminescence, 16 h; 330,000 compounds, 1.3% hits; further: % of control where 0% means no effect; nearly all actives have a fitted effect of over 60% in size
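DMSO vehicle served as control against compound-treated ELG1-luciferase HEK293T cells; exposure lasted 16 hr at 37 °C and 5% CO2, followed by ONE-Glo luminescence detection after 30 min.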
KinaseGlo FLuc: Counterscreen for Luciferase (Kinase-Glo TM) Inhibition | 200,000 compounds, 0.28% hits | Kinase-Glo luciferase, ATP luminescence, 8 min | Luciferin 4-monooxygenase (Photuris pensylvanica), Q27757 | Potency, µM (highest dose often 38.3 µM), without a hit: at the top dose activity change, negative = inhibition, most hits filed as inhibitors; further: on the % scale 0 is the no-effect control and ±100 the full control effect; nearly all actives have a fitted effect of over 60% in size
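Inhibition of Kinase-Glo luciferase light generation was assessed at 10 uM ATP in pH 7.2 imidazole buffer, with luminescence measured after eight minutes at ambient temperature.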
Rab9 promoter act: qHTS Assay for Rab9 Promoter Activators | Huh7 Rab9 promoter-luciferase reporter, luminescence, 24 h | Potency, µM (highest dose often 9.22 µM), for the others: at the highest dose activation, negative = inhibition, hits mostly activators | 320,000 compounds, 2.8% hits; further: % of control where 0% means no effect; nearly all actives have a fitted effect of over 60% in size
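Huh7 cells stably carrying a Rab9 promoter-luciferase reporter, 1500 cells per well in OP-MEM I with 10% FBS, treated with compound 24 hours at 37C. Luciferase activity read by luminescence after 10 minutes with Amplite reagent.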
FLuc modulator: qHTS profiling assay for firefly luciferase inhibitor/activator using purifed enzyme and Km concentrations of substrates (counterscreen for miR-21 project) | Potency, µM (top dose mostly 57.5 µM), inactives show top-dose activity change, negative = inhibition, actives largely listed as inhibitors | purified FLuc, Km substrates, luminescence inhibition | AID 588342, 2011 | 360,000 compounds, 6.9% hits | Luciferin 4-monooxygenase (Photinus pyralis), P08659;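 further: plate controls were vehicle for no effect and reference inhibitor for full effect; nearly all actives have a fitted effect of over 55% in size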
Target sequence (P08659 whole entry, looked up): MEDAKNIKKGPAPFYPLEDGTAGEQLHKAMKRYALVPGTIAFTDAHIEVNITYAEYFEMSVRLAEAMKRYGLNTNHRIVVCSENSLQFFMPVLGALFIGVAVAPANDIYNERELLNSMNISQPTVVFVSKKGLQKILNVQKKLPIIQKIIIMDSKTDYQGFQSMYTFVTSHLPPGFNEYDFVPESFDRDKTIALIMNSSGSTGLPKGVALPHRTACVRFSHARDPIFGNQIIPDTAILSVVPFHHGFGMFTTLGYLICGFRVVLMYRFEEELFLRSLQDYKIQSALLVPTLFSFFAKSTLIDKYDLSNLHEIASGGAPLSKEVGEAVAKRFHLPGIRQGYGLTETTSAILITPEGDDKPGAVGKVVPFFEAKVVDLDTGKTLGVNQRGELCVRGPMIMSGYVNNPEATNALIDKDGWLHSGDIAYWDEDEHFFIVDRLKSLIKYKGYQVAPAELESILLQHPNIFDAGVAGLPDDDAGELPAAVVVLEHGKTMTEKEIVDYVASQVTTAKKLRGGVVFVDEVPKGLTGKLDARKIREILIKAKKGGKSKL
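Biochemical qHTS of compounds, final roughly 60 µM downward over six points, against 10 nM purified firefly luciferase using Km concentrations of substrates (10 uM D-luciferin, 10 uM ATP) in Tris acetate pH 7.5 buffer; luminescence output.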
* hit, by the source's call; ? = inconclusive; / = not tested or not shown; [ ] = remark or other dose. Shown are actives, neighbours in structure and some others; about 7.3% of the full set was active somewhere. The call rests on the fitted dose curve; in most records, active means well fitted curve in the direction sought with a large enough effect; inconclusive means small, poorly fitted or top-dose-only effect, or another doubt; inactive means no such curve, though single readings can be large; an effect the other way counts as inactive or inconclusive. Potency means the concentration at half of the fitted maximal effect.

SMILES | NPC1 prom act | SMN2 splice up | ELG1 genotox | KinaseGlo FLuc | Rab9 promoter act | FLuc modulator
CCN(CC)C(=O)CSC(=Nc1ccccc1F)NC#N | ? | 14µM* | ? | 0% | 4µM* | -2%
Cc1cccnc1NC(=S)Nc1ncccc1C | 1.3µM* | / | ? | / | 0.71µM* | 13µM*
O=C(O)C(Oc1ccc2ccc(=O)oc2c1)c1ccccc1 (stereo not drawn) | / | 9% | / | 2% | / | /
CCc1ccc(NC(=O)Cc2ccc(OC)cc2)cc1 | 18% | ? | 13% | -2% | 3% | ?
Cc1snc2sc(C(=O)c3ccc(Br)cc3)c(N)c12 | 2.8µM* | ? | 12µM* | -1% | 4µM* | -25%
Cc1cc(=O)n2c(nc3ccccc32)[nH]1 | -1% | -48% | 5% | 5% | 3% | -19%
C(=C\c1nc(N2CCCCCC2)c2ccccc2n1)/c1ccccc1 | -1% | / | 0% | / | 7% | 8.5µM*
O=C(Nc1ccc2c(c1)CCC2)c1cc(F)cc(F)c1 | 2.5µM* | / | ? | / | 1.4µM* | 3µM*
COc1ccccc1CNC(=O)c1cccc(NC(=O)c2ccccc2)c1 | 1% | -3% | -9% | 2% | 2% | ?
COc1ccc(CNC(=O)c2cc3ccccn3n2)cc1OC | / | / | / | / | / | -4%
c1cn2c(Nc3ccc4c(c3)OCCO4)c(-c3ccc(N4CCOCC4)cc3)nc2cn1 | 26% | / | ? | / | 21% | 2.7µM*
CCc1cc2c(=O)[nH]c(N3CCCC3)nc2s1 | 17% | ? | 11% | -1% | ? | ?
C/C(=N\Nc1nccnc1Cl)c1c(F)c(F)c(F)c(F)c1F | 0% | -1% | 1% | -1% | 5% | 0%
CCOC(=O)COc1ccccc1C1Nc2ccccc2C(=O)N1c1cccc(Cl)c1 (stereo not drawn) | ? | 20µM* | ? | 0% | 2.8µM* | -14%
Cc1nn2c(-c3ccccc3)ccnc2c1Br | -4% | / | 2% | / | -11% | -15%
Cc1noc(C)c1C(=O)N1CCC2(CC1)CN(c1cccc(-c3ccccc3)c1)C2 | / | -64% | / | -1% | / | /
CO[C@]12C(COC(N)=O)C3=C(C(=O)C(C)=C(N)C3=O)N1CC1NC12 (stereo partly drawn) | / | -78% | / | -11% | / | /
COc1ccc(-n2c(SCC(=O)NC3CCCCC3)nc3c([nH]c4ccccc43)c2=O)cc1 | / | / | / | / | / | 0%
CCOC(=O)c1ccc(COC(=O)c2nonc2N)cc1 | 1% | -13% | 0% | 1% | 2% | 15µM*
Cc1ccc(OCc2cc(C(=O)N3CCN(C4CCCC4)CC3)no2)cc1C | 3% | / | 5% | / | 28% | ?
O=C(N/N=C/c1ccc(OC(=O)c2ccco2)cc1)c1ccccn1 | 2.8µM* | / | ? | -28% | 1.8µM* | 2.7µM*
c1ccc(-c2n[nH]c(-c3ccccn3)n2)nc1 | 3.5µM* | 11µM* | 6.5µM* | ? | 2.8µM* | 15µM*
CC(C)c1ccc(C(=O)Nc2nnc(S(=O)(=O)N3CCOCC3)s2)cc1 | -5% | / | -2% | / | 0% | 17µM*
COc1cc(Cl)c(NS(=O)(=O)c2ccc(-c3coc(C)n3)cc2)c(OC)c1 | / | / | / | / | / | -2%
Brc1ccc(-c2ccc(/C=N/Nc3nncc(-c4ccccc4)n3)o2)cc1 | 2% | -4% | -1% | -3% | -1% | -11%
SMILES | NPC1 prom act | SMN2 splice up | ELG1 genotox | KinaseGlo FLuc | Rab9 promoter act | FLuc modulator
COC(=O)c1sc(-c2ccccc2)cc1NC(=O)Nc1ccc(Cl)cc1 | / | 2% | / | / | / | -8%
CC1CCN(c2nc3ccc(C(=O)N4CCN(Cc5ccccc5)CC4)cc3s2)CC1 | 16% | -57% | ? | 0% | 25% | 17µM*
C/C(CC(=O)Nc1ccc(N(C)C)cc1)=N\NC(=O)c1ccccc1O | 5% | / | -1% | / | 10% | 12µM*
O=C(Nc1ccc(F)cc1F)c1cccc(C(=O)Nc2ccc(F)cc2F)n1 | -6% | / | 18µM* | / | -8% | -1%
CC(C)NC(=O)Cn1ccc2cc(S(=O)(=O)N3CCCCCC3)ccc21 | / | / | / | / | / | 4%
Fc1ccc(-c2nnc(-c3ccc(F)cc3)o2)cc1 | 2.8µM* | / | ? | / | ? | 4.3µM*
Cc1cccc(N2CCN(C(=O)Cn3nc(Cc4cccnc4)c4ccccc4c3=O)CC2)c1C | / | -17% | / | / | / | -2%
O=C(NCC(c1cccnc1)N1CCc2ccccc21)c1cccc(F)c1 (stereo not drawn) | / | / | / | / | / | -3%
Cc1cc(C)n(-c2nc3ccccc3s2)n1 | 17% | / | ? | -26% | 27% | 21µM*
COCC(C)n1c(C)cc(C(=O)CSc2nnc(Nc3ccccc3F)s2)c1C (stereo not drawn) | -4% | -25% | -11% | -1% | 7% | 17µM*
Cc1nnc(SCC2=C(C(=O)O)N3C(=O)[C@@H](NC(=O)Cn4cnnn4)[C@@H]3SC2)s1 | / | 2%[20.6 µM] | / | 3%[17.1 µM] | / | /
Cn1c(=O)cc(OCCCC(=O)NCc2ccco2)c2ccccc21 | -8% | 10µM* | 18µM* | -3% | -4% | -2%
COCc1cc(C)nc2sc(C(=O)Nc3ccc(OC(F)(F)F)cc3)c(N)c12 | / | -13% | / | / | / | -3%
Cc1cc(Cl)c2oc(C(=O)NC3CCC(O)CC3)c(C)c2c1 (stereo not drawn) | 3% | / | ? | / | 9% | -18%
Fc1ccc2nc(N3CCCC3)sc2c1 | 2.2µM* | 13µM* | ? | -11% | ? | 12µM*

High-throughput results deposited in PubChem BioAssay by National Center for Advancing Translational Sciences (NCATS).
